Common to all, as to test: NCI-60 one-dose screen, 48 h (100 = growth as untreated, 0 = no growth, -100 = all killed)
Common to all, as to conditions: 10 µM unless noted

For test [1], the system named is DU-145 prostate.
In test [2] the test system is K-562 leukemia.
For test [3], the system named is MALME-3M melanoma.
The subject of test [4] is MDA-MB-231 breast.
Test [5] relates to RXF 393 renal.
The subject of test [6] is SF-268 CNS.
For test [7], the system named is SF-295 CNS.
Test [8] concerns SF-539 CNS.
Test [9] concerns UACC-257 melanoma.
Test [10] relates to M14 melanoma.

Structures are written as SMILES. Compounds without any hit were thinned out: in the full panel of roughly 83,000, 20% have a hit.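 Values shown are percent growth following 48 h exposure of cells in 96-well plates to a single concentration of compound; below 10 was considered active.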 Values without a mark were called inactive. Calls of active or inactive are those of the source.

Turning to `CC(=O)OC[C@]1(C)C=C2C(=O)[C@](C)(O)C3(CC3)C(C)=C2[C@H]1O`, the growth in test [1] is -19.4% (active); in [2], 27.2%; in test [3], -78.8% (active); in [4], -28.1% (active); in test [5] it was -79.4% (active); in [6] it was -8.2% (active). Also, the growth is -19.3% (active) in [7], -68.9% (active) in test [8], -28.9% (active) in test [9] and -66.9% (active) in [10].

For `O=[N+]([O-])c1cc([N+](=O)[O-])c(Nn2c3ccccc3c3ccccc32)c([N+](=O)[O-])c1`, the growth in test [1] was 22.7%; in test [2], 6.42% (active); in test [3], -16.2% (active); in [4], -6.81% (active); in test [5], -4.31% (active); in [6] it was 16.2%. The growth in test [7] was -47.6% (active); in test [8], 8.26% (active); in test [9], -22.6% (active); in test [10] it was 1.91% (active).

For the molecule `CC(C)=CCC[C@H](C(=O)O)[C@@H]1CC[C@]2(C)C3=C(CC[C@@]12C)[C@@]1(C)CC[C@H](O)C(C)(C)[C@@H]1CC3`, the growth is 110% in [1]; 70.4% in test [2]; 106% in test [3]; 103% in test [4]; 104% in [5]; 101% in test [6]. Further, the growth in [7] is 94.6%; in test [8], 93.2%; in test [9], 88.9%; in test [10], 85.9%.

On to `CC12CCC(O)CC1=CCC1C2CCC2(C)C(O)CCC12` (stereo not given), for which the growth is 105% in test [1]; 115% in test [2]; 102% in test [3]; 105% in test [4]; 101% in test [5]; 102% in test [6]. Besides, the growth in test [7] is 96.2%; in test [8], 98.9%; in test [9], 110%; in test [10], 106%.

In the case of `COc1ccc(NC([Se])=NC23CC4CC(CC(C4)C2)C3)cc1`, the growth is 2.16% (active) in test [1]; 12.3% in test [2]; -18.5% (active) in test [3]; -44.4% (active) in test [4]; -41% (active) in [5]; 38.5% in test [6]. In addition, the growth was -23.6% (active) in test [7], -6.89% (active) in test [8], -45.5% (active) in test [9] and -6.57% (active) in test [10].

As for `CSc1nc(Cl)cc(N2CC2)n1`, the growth in [1] is 110%; in [2], 120%; in [3], 105%; in [4], 106%; in [5] it was 111%; in test [6], 99.1%. Also, the growth in test [7] was 115%; in [8] it was 98.8%; in [9] it was 107%; in [10], 114%.

For `COc1ccc(Nc2ccnc3cc(Cl)ccc23)cc1CN(CCCl)CCCl`, the growth was -26.4% (active) in [1]; 0.691% (active) in test [2]; -85.3% (active) in test [3]; 0.96% (active) in test [4]; -72.3% (active) in test [5]; -29.3% (active) in test [6]. The growth in test [7] is -24.8% (active); in test [8], -75.8% (active); in [9], -39.1% (active); in test [10], -58.4% (active).

With `O=C(N/N=C/c1ccc(N(CCCl)CCCl)cc1)c1cccc2ccccc12`, the growth is 85.3% in [1]; 38.9% in test [2]; 84.8% in [3]; 86.9% in test [4]; 93.3% in test [5]; 77.4% in test [6]. Moreover, the growth is 78.7% in [7], 78.6% in [8], 79.1% in test [9] and 51.7% in test [10].

Consider `CCN(CC)c1ccc2c(c1)OC(N)=C(C#N)C2c1cc(OC)c2c(c1)OCO2` (stereo not given), for which the growth in test [1] was -3.69% (active); in [2], 17.5%; in test [3] it was 61.1%; in test [4], 4.28% (active); in test [5] it was 30.9%; in test [6], 21.3%. In addition, the growth in [7] was 17%; in [8], 3.37% (active); in [9] it was 77.7%; in test [10] it was 7.87% (active).

For the molecule `CC(=O)O[C@H](C[C@H](C(C)C)N(C)C(=O)[C@@H](NC(=O)[C@H]1CCCCN1C)C(C)(C)C)c1nc(C(=O)N[C@@H](Cc2ccccc2)C[C@H](C)C(=O)O)cs1`, the growth in test [1] was 0.642% (active); in test [2], 5.51% (active); in test [3] it was 66.7%; in [4], 6.25% (active); in test [5] it was 39.5%; in [6], 24.1%. In addition, the growth is -0.638% (active) in [7], -10.9% (active) in test [8], 47% in [9] and 3.36% (active) in [10].

Take `C=CCn1cc(C=C2C(=O)N(C)C(=O)N(C)C2=O)c2ccccc21`: the growth was 108% in [1]; 108% in test [2]; 97.4% in [3]; 88.4% in [4]; 89.9% in test [5]; 97.8% in test [6]. The growth is 66.4% in test [7], 102% in test [8], 94.4% in test [9] and 88.9% in test [10].

Consider `COc1cc(C=Nc2cccc(Br)c2)ccc1N(CCCl)CCCl`, for which the growth is 87.6% in test [1]; 88.4% in [2]; 128% in test [3]; 91.2% in test [4]; 2.86% (active) in [5]; 80.3% in [6]. Further, the growth in test [7] was 44.4%; in [8], 67.9%; in test [9], 96.6%; in test [10] it was 94%.

With `CC(=O)OC1CCC2C3CCC4=C/C(=N/OC(=O)c5ccc(N(CCCl)CCCl)cc5)CCC4(C)C3CC(C)C12` (stereo not given), the growth in test [1] was 79.6%; in test [2] it was 18.2%; in test [3] it was 76.3%; in test [4], 78.5%; in [5], 67.9%; in test [6], 62.9%. For the same molecule, the growth in [7] was 81.5%; in test [8] it was 75.6%; in test [9] it was 105%; in [10], 89.6%.

On to `Cc1ccccc1NC(=NCCCN1CC1)Nc1ccccc1C`, for which the growth is 90.1% in test [1]; 94% in [2]; 105% in test [3]; 64.4% in test [4]; 85.3% in [5]; 86.5% in test [6]. The growth in test [7] was 103%; in test [8], 109%; in [9] it was 103%; in test [10], 91.3%.

Regarding `CCOc1ccccc1C(=O)OCC(Cl)(Cl)Cl`, the growth was 99.8% in [1]; 98.8% in [2]; 109% in test [3]; 114% in [4]; 109% in [5]; 101% in test [6]. Further, the growth in test [7] is 105%; in test [8] it was 101%; in test [9], 112%; in [10], 103%.

As to `O=C1NC(=O)C(=Cc2cn(C(=O)c3ccccc3)c3ccccc23)C(=O)N1`, the growth is 113% in test [1]; 141% in test [2]; 90.5% in test [3]; 88.9% in test [4]; 45% in [5]; 102% in test [6]. Further, the growth in test [7] is 116%; in test [8] it was 87.6%; in [9], 87%; in [10], 95.3%.

As for `C/C(Cc1ccc(Cl)cc1)=C(\c1ccc(OCCN2CCOCC2)cc1)c1ccc(OC(=O)Cc2ccccc2)cc1`, the growth was 107% in [1]; 79.5% in test [2]; 99% in test [3]; 96.5% in [4]; 94.7% in [5]; 95.6% in test [6]. Moreover, the growth was 99.9% in test [7], 108% in [8], 86.1% in test [9] and 89.4% in test [10].

For `COc1cc2ncnc(Nc3ccc(F)c(Cl)c3)c2cc1OCC(=O)N1CCN(C)CC1`, the growth in test [1] is 62.6%; in test [2], 82.8%; in test [3], 96.5%; in test [4], 94.7%; in test [5], 88.8%; in [6] it was 73.6%. Further, the growth in test [7] was 92.8%; in test [8], 98.2%; in test [9], 104%; in test [10] it was 97.5%.

As for `N#Cc1c(Br)n(C2OC(CO)C(O)C2O)c2ncnc(N)c12` (stereo not given), the growth is 17.8% in test [1]; 20.8% in [2]; 108% in test [3]; 97.1% in [4]; 13.8% in test [5]; 55% in test [6]. Besides, the growth in test [7] was 87.5%; in test [8], 102%; in test [9] it was 80.3%; in test [10] it was 60%.

Take `Cc1ccc(S(=O)(=O)C(Cl)(Cl)Cl)cc1`: the growth is 109% in test [1]; 93.3% in test [2]; 92.5% in test [3]; 95.8% in test [4]; 102% in test [5]; 97.5% in [6]. Further, the growth was 91.1% in test [7], 99.9% in test [8], 86.1% in test [9] and 94.6% in test [10].

Regarding `C[C@@]12CC=C3c4nc(Nc5cccc(O)c5)sc4CC[C@]3(C)[C@H]1CC[C@]1(C)C(=O)CC[C@@H]21`, the growth was 12.7% in [1]; 4.81% (active) in test [2]; 35.3% in [3]; 39.5% in test [4]; -6.67% (active) in test [5]; 43.1% in test [6]. The growth is -47.7% (active) in test [7], -41.8% (active) in test [8], 79.6% in [9] and 54.8% in test [10].

As to `CC(C)(C)C(=O)OCOP(=O)(OCOC(=O)C(C)(C)C)C1CCCN(O)C1=O` (stereo not given), the growth in test [1] was 20%; in test [2] it was 8.42% (active); in [3], 12.3%; in test [4], 5.67% (active); in test [5] it was -9.35% (active); in test [6] it was 4.35% (active). The growth in test [7] was 54%; in test [8], 27.4%; in test [9] it was 18.9%; in [10], 26.6%.

Take `CC[C@H](C)[C@H](NC(=O)[C@H]1CCCCN1C)C(=O)N(C)[C@H](C[C@@H](O)c1nc(C(=O)N[C@@H](Cc2ccccc2)C[C@H](C)C(=O)O)cs1)C(C)C`: the growth in test [1] was 112%; in test [2] it was 42.1%; in test [3], 77.6%; in test [4] it was 95.2%; in [5] it was 96.9%; in test [6], 88.2%. The growth in test [7] was 90.6%; in test [8] it was 83.6%; in test [9], 76.1%; in [10], 64.5%.

`CC(=O)OC1CCC2(C)C(CCC3C2CC(=O)C2(C)C3CC(Sc3ccc(N(CCCl)CCCl)cc3)C2C(C)=O)C1` (stereo not given): the growth in [1] is 100%; in test [2], 7.43% (active); in [3] it was 139%; in test [4] it was 85.6%; in test [5], 107%; in [6] it was 85.9%. Further, the growth in test [7] is 67.6%; in test [8], 13.7%; in test [9], 90.3%; in test [10] it was 81%.

Turning to `O=[N+]([O-])c1ccc([Se]C2CCCCC2Cl)c([N+](=O)[O-])c1` (stereo not given), the growth in test [1] is 82.1%; in test [2], 105%; in test [3], 69.8%; in test [4], 61.7%; in [5], 67.7%; in test [6], 14.3%. The growth is -41.3% (active) in test [7], -87.3% (active) in test [8], 59.2% in test [9] and 40.2% in [10].

Consider `C/C(=C\c1ccn(-c2ccccc2N)n1)[C@@H]1C[C@@H]2O[C@]2(C)CCC[C@H](C)[C@H](O)[C@@H](C)C(=O)C(C)(C)[C@@H](O)CC(=O)O1`, for which the growth is -17.8% (active) in test [1]; 14.6% in [2]; 41.7% in test [3]; 21.9% in test [4]; -3.76% (active) in [5]; 30.3% in test [6]. The growth in test [7] is 13.8%; in test [8], -12% (active); in test [9], 62.3%; in [10] it was 2.49% (active).

Source of the values: PubChem BioAssay (NCI).
